Inconclusive results are not listed. Activity calls are given as the source filed them. Calls come from the whole dose curve; as a rule, active = well fitted curve in the direction sought with a large enough effect; inconclusive = small, poorly fitted or top-dose-only effect, or another doubt; inactive = no such curve, though single readings can be large; an effect the other way counts as inactive or inconclusive.
Tests used:
[1] = qHTS of pediatric cancer cell lines to identify multiple opportunities for drug repurposing: Primary screen for NB-EBc1 cells (AID 1347095)
Method in brief: (§1)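 Plated cells (500-1,000 per well, growth media) were allowed to settle for 5 hours, treated with compound dilutions for 48 hours, then lysed with CellTiter-Glo for 15 min at room temperature before luminescence reading.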

[2] = qHTS of pediatric cancer cell lines to identify multiple opportunities for drug repurposing: Primary screen for U-2 OS cells (AID 1347096); note: nearly all actives have a fitted effect of over 50% in size
Method in brief: (§2)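 Cells (500-1,000/well) in growth media were settled 5 h at 37 degrees C, then given compounds for 48 h. Viability was read as CellTiter-Glo luminescence. Primary runs used MIPE at 11 points (0.78 nM-46 µM) and NPC at 8 points (0.59 nM-46 µM); follow-ups used 11 points.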

[3] = qHTS of pediatric cancer cell lines to identify multiple opportunities for drug repurposing: Primary screen for Saos-2 cells (AID 1347097); note: nearly all actives have a fitted effect of over 40% in size; note: potency is the fitted concentration of half-maximal effect
Method in brief: as §1

[4] = qHTS of pediatric cancer cell lines to identify multiple opportunities for drug repurposing: Primary screen for SK-N-SH cells (AID 1347098); note: nearly all actives have a fitted effect of over 65% in size; note: potency is the fitted concentration of half-maximal effect
Method in brief: (§3)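 Cells (500-1,000/well) rested 5 h, then received compounds for 48 h; metabolically active cells were measured by CellTiter-Glo luminescence. Final concentrations spanned up to 46 µM (MIPE, 11-point) or 0.59 nM-46 µM (NPC, 8-point) in primary screens, 11-point in follow-ups.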

[5] = qHTS of pediatric cancer cell lines to identify multiple opportunities for drug repurposing: Primary screen for LAN-5 cells (AID 1347100)
Method in brief: as §2

[6] = qHTS of pediatric cancer cell lines to identify multiple opportunities for drug repurposing: Primary screen for Rh18 cells (AID 1347102); note: nearly all actives have a fitted effect of over 65% in size
Method in brief: as §2

[7] = qHTS of pediatric cancer cell lines to identify multiple opportunities for drug repurposing: Primary screen for RD cells (AID 1347104); note: nearly all actives have a fitted effect of over 55% in size
Method in brief: as §1

[8] = qHTS of pediatric cancer cell lines to identify multiple opportunities for drug repurposing: Primary screen for control Hh wild type fibroblast cells (AID 1347106);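 note: series mostly up to about 46 µM; a drop in luminescence marks cytotoxicity and a rise apparent proliferation; nearly all actives have a fitted effect of over 55% in size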
Method in brief: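 Viability after 48 h compound treatment at 37C, 500-1,000 cells/well, read as ATP luminescence with CellTiter-Glo. Primary screens used 11-point (MIPE, 0.78 nM-46 µM) or 8-point (NPC, 0.59 nM-46 µM) final concentrations; follow-up screens used 11-point dilutions.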

[9] = qHTS of pediatric cancer cell lines to identify multiple opportunities for drug repurposing: Primary screen for Rh30 cells (AID 1347107); note: series mostly up to about 46 µM; nearly all actives have a fitted effect of over 75% in size
Method in brief: as §2

[10] = qHTS of pediatric cancer cell lines to identify multiple opportunities for drug repurposing: Primary screen for Rh41 cells (AID 1347108);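 note: series mostly up to about 46 µM; luminescence drop marks cytotoxic hits; nearly all actives have a fitted effect of over 70% in size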
Method in brief: as §1

[11] = qHTS of pediatric cancer cell lines to identify multiple opportunities for drug repurposing: Primary screen for NB1643 cells (AID 1347099); note: nearly all actives have a fitted effect of over 50% in size
Method in brief: as §1

[12] = qHTS of pediatric cancer cell lines to identify multiple opportunities for drug repurposing: Primary screen for BT-12 cells (AID 1347101); note: nearly all actives have a fitted effect of over 25% in size
Method in brief: as §3

[13] = qHTS of pediatric cancer cell lines to identify multiple opportunities for drug repurposing: Primary screen for OHS-50 cells (AID 1347103); note: nearly all actives have a fitted effect of over 40% in size; note: potency is the fitted concentration of half-maximal effect
Method in brief: as §3

[14] = qHTS of pediatric cancer cell lines to identify multiple opportunities for drug repurposing: Primary screen for MG 63 (6-TG R) cells (AID 1347105); note: nearly all actives have a fitted effect of over 50% in size
Method in brief: as §1

Measured: Potency

CCn1ccnc1CC1COc2ccccc2O1 (centres undefined)
not listed: [11] | [12] | [13] | [14]
inactive: all other assays above

CCOC(=O)C1=C(C)NC(C)=C(C(=O)OC)C1c1cccc([N+](=O)[O-])c1 (centres undefined)
not listed: [3] | [13] | [14]
inactive: all other assays above

CC(C)NCC(O)c1cc(O)cc(O)c1 (centres undefined)
not listed: [8] | [9] | [11] | [12]
inactive: all other assays above

CCCNC(C)C(=O)Nc1ccccc1C (centres undefined)
not listed: [7] | [11] | [12] | [13]
inactive: all other assays above

CCNC(=O)N1CCN(CCCC(c2ccc(F)cc2)c2ccc(F)cc2)CC1
active: [4] 30.7 µM
not listed: [7] | [10] | [11] | [12] | [13]
inactive: all other assays above

CCCCNc1c(C(=O)OCC)c(C)nc2c1cnn2CC
active: [3] 26.6 µM
not listed: [4] | [5] | [8] | [12] | [13]
inactive: all other assays above

CC(=O)[C@@]1(O)CC[C@H]2[C@@H]3CCC4=CC(=O)CC[C@]4(C)[C@H]3CC[C@@]21C
not listed: [7] | [11] | [12] | [13] | [14]
inactive: all other assays above

CN1CCN(C2=Nc3ccccc3Oc3ccc(Cl)cc32)CC1
not listed: [3] | [7] | [8] | [12] | [13]
inactive: all other assays above

CCN(CC)CCCN(c1ccccc1)C1Cc2ccccc2C1
inactive: [1] | [2] | [3] | [11] | [6] | [8] | [9] | [10]

OCCN1CCN(CCCN2c3ccccc3C=Cc3ccccc32)CC1
not listed: [4] | [7] | [11] | [13]
inactive: all other assays above

CC(N=C(NC#N)Nc1ccncc1)C(C)(C)C (centres undefined)
not listed: [4] | [13] | [14]
inactive: all other assays above

COC(=O)[C@H]1[C@H]2C[C@@H]3c4[nH]c5cc(OC)ccc5c4CCN3C[C@H]2C[C@@H](OC(=O)c2cc(OC)c(OC)c(OC)c2)[C@@H]1OC
active: [3] 23.7 µM
inactive: [1] | [2] | [5] | [6] | [8]

CCCN(CCC)CCc1cccc2c1CC(=O)N2
not listed: [3]
inactive: all other assays above

O=c1[nH]c(=O)n([C@H]2C[C@H](O)[C@@H](CO)O2)cc1Br
not listed: [9] | [11] | [12]
inactive: all other assays above

Cc1nnc(SCC2=C(C(=O)O)N3C(=O)[C@@H](NC(=O)Cn4cnnn4)[C@H]3SC2)s1
not listed: [8] | [11] | [12]
inactive: all other assays above

NC1=NCC2c3ccccc3Cc3ccccc3N12 (centres undefined)
not listed: [6] | [7] | [11] | [12]
inactive: all other assays above

CN(C(=O)CCCOc1ccc2[nH]c(=O)ccc2c1)C1CCCCC1
active: [13] 21.9 µM
not listed: [3] | [9] | [10] | [12]
inactive: all other assays above

CNC1(C)C2CCC(C2)C1(C)C (centres undefined)
not listed: [3] | [12] | [13]
inactive: all other assays above

COC(=O)[C@@H](N)Cc1ccc(O)c(O)c1
not listed: [3] | [13] | [14]
inactive: all other assays above

CCO/C([O-])=N/c1c[n+](N2CCOCC2)no1
not listed: [7] | [11] | [12]
inactive: all other assays above

NC(N)=N/N=C/c1c(Cl)cccc1Cl
not listed: [4] | [7] | [12] | [13] | [14]
inactive: all other assays above
